Activity calls are given as the source filed them. Unless noted, no rule for the calls is given here.

A short description of experiment [1]: compounds binding Alexa647 anti-His antibody – biochemical, small-molecule microarray, 635 nm fluorescence, artefact control for SMM control protein annotation, primary screen (AID 1128).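 Also: score merges feature fluorescence with signal-to-noise for each printed compound spot.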 The note with it: higher = more signal.
In experiment [2] the test system is Human papillomavirus type 1a E7 protein (residues 1-88). Description: HPV1a E7 small-molecule binders, primary screen, biochemical, small-molecule microarray, residues 1-88, 635 nm (AID 1129). The note with it: small-molecule microarray binding, fluorescence 635 nm; higher = more signal.
The target of experiment [3] is Focal adhesion kinase 1 (Homo sapiens) (UniProt Q05397). Kind of experiment: PTK2 protein binding on printed compound slides – biochemical, small-molecule microarray, 635/667 nm fluorescence, BSA, DTT, primary screen (AID 1130).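 Also: composite of spot emission at 667 nm and signal to noise over triplicate slides.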 Conditions: 635 nm fluorescence, higher = more signal.
In experiment [4] the test system is Fibrinogen (Alexa647-labelled). Description: Alexa647-fibrinogen binding to printed small molecules – biochemical, small-molecule microarray, 635/667 nm fluorescence, artefact control for SMM control-protein annotation, profiling panel (AID 1131).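 Also: z-score merges 667 nm fluorescence with per-spot signal-to-noise over triplicate slides.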 The note with it: fibrinogen-A647 binding fluorescence, higher = more signal.
Experiment [5] concerns the target Follistatin (Homo sapiens) (UniProt P19883). Kind of experiment: FST protein binding to printed compounds – biochemical, small-molecule microarray, 635/667 nm fluorescence, primary screen (AID 1132). The note with it: 635 nm fluorescence, higher = more signal.
For experiment [6], the target named is Fibroblast growth factor 2 (Homo sapiens) (UniProt P09038). Kind of experiment: basic fibroblast growth factor binding to printed compounds – biochemical, small-molecule microarray, 635/667 nm fluorescence, primary screen (AID 1133). The note with it: FGF2, fluorescence 635/667, higher = more signal.
Experiment [7] in a line: JC-1 mitochondrial potential readout, lung cancer cells – cell-based, A549, JC-1 fluorescence, basal, 24 h, 100 nL, profiling panel (AID 1138).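 Also: A549 lung adenocarcinoma cells under basal conditions with no added stimulus; test concentration not given here.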 Conditions: higher = more signal.
In experiment [8] the test system is Lefty1. Description: Lefty1 protein binding to printed compounds – biochemical, small-molecule microarray, 635/667 nm fluorescence, primary screen (AID 1139). Conditions: fluorescence 635/667, higher = more signal.
Experiment [9] has as its system wheat germ agglutinin (Triticum aestivum), Alexa647-labelled. Description: Alexa647-WGA lectin binding to printed small molecules – biochemical, small-molecule microarray, 635/667 nm fluorescence, artefact control for SMM control-protein annotation, profiling panel (AID 1140).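 Also: score merges 667 nm feature emission with signal to noise over triplicate slides.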 Conditions: WGA-A647 binding, 635 nm fluorescence, higher = more signal.
Experiment [10] addresses Luciferin 4-monooxygenase (Photinus pyralis) (UniProt P08659). Description: inhibition of purified Photinus pyralis luciferase – biochemical, luminescence, purified enzyme, 2006 set, primary screen (AID 1141).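 Also: cell-free assay with purified firefly luciferase at 100 ng per well in PBS; test concentration not given here.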 The note with it: purified firefly luciferase, SteadyGlo luminescence, 30 min; higher = more signal, called active from +8 up or from −8 down.
Experiment [11] has as its system Wnt5a (protein binding on small-molecule microarray). Description: small molecules binding Wnt5a protein – biophysical, small-molecule microarray, 635/667 nm fluorescence, primary screen (AID 1142).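 Also: fluorescence read at 667 nm with signal to noise per printed feature.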 The note with it: 635 nm fluorescence, higher = more signal.
A short description of experiment [12]: ATP-based viability of Huh7 replicon cells – cell-based, CellTiter-Glo luminescence, basal, 48 h, cytotoxicity control for HCV replication inhibitor project, primary screen (AID 1143).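 Also: Huh7 hepatoma cells carrying a hepatitis C replication reporter with no stimulus; test concentration not given here.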 Conditions: higher = more signal, called active from +8 up or from −8 down. A general note: In antiviral work, replicon cells carry a viral genome segment that copies itself.
A short description of experiment [13]: Pseudomonas biofilm growth suppression – PAO1 strain, BacTiter-Glo luminescence, LB-PBS, primary screen (AID 1144). The note with it: P. aeruginosa PAO1 biofilm, 12 h, higher = more signal.
Experiment [14] can be described thus: basal CRE-LacZ reporter activity in PC12 – cell-based, unstimulated, primary screen (AID 1145). The note with it: no forskolin, luminescence, 4.5 h, higher = more signal, called active from +8 up or from −8 down.
A short description of experiment [15]: forskolin-driven CRE-LacZ activity in PC12 – cell-based, CRE-LacZ reporter, forskolin-stimulated, primary screen (AID 1146).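 Also: PC12 cells with 6xCRE LacZ reporter stimulated by forskolin 10 µM; beta-galactosidase reporter signal reflecting CREB driven transcription.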 The note with it: luminescence, 4.5 h, higher = more signal, called active from +8 up or from −8 down.
Experiment [16] deals with Streptavidin (Streptomyces avidinii) (UniProt P22629). Description: compounds binding control protein streptavidin – biophysical, small-molecule microarray, 635/667 nm fluorescence, artefact control for SMM compound annotation, primary screen (AID 1147).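 Also: signal reflects streptavidin binding to arrayed compounds as a control protein.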 Conditions: higher = more signal.
Experiment [17] is described as follows: probe aInhba binding on compound microarray – biochemical, small-molecule microarray, 635/667 nm fluorescence, primary screen (AID 1148).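 Also: score merges 667nm spot fluorescence with signal-to-noise for antibody binding to printed compounds.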 Conditions: higher = more signal.
In experiment [18] the target is Torsin-1A (Homo sapiens) (UniProt O14656). Description: TOR1A wild-type binding on microarray – cell lysate, small-molecule microarray, lysate, 635/667 nm, primary screen (AID 1149). Conditions: COS7 hTOR1A-WT lysate, 635 nm fluorescence, higher = more signal.
Experiment [19] has the same target. Kind of experiment: torsin A mutant lysate binding on microarrays – cell lysate, small-molecule microarray, COS7 lysate, 635/667 nm fluorescence, primary screen (AID 1150).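 Also: score pools 667 nm emission and signal to noise measuring lysate protein binding.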 Conditions: COS7 hTOR1A mutant lysate, 635 nm fluorescence, higher = more signal.
The test system of experiment [20] is Sonic hedgehog protein (Shh). Description: Sonic hedgehog microarray binding compounds – biochemical, small-molecule microarray, 635/667 nm fluorescence, primary screen (AID 1151).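 Also: Shh protein binding to compounds spotted on small-molecule microarray slides; score combines spot fluorescence intensity with signal-to-noise across triplicate slides.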 Conditions: 635 nm fluorescence, higher = more signal.

Chain of Fibroblast growth factor 2 (Homo sapiens) (P09038 whole entry, looked up): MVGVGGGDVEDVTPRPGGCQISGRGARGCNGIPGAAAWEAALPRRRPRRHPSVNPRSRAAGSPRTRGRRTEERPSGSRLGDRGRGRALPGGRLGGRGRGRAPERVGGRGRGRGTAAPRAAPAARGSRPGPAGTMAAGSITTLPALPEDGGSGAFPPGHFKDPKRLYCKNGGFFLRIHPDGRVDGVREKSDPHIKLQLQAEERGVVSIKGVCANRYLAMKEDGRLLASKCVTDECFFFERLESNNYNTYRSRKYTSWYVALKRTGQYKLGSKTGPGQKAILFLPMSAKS
Chain of Focal adhesion kinase 1 (Homo sapiens) (Q05397 whole entry, looked up): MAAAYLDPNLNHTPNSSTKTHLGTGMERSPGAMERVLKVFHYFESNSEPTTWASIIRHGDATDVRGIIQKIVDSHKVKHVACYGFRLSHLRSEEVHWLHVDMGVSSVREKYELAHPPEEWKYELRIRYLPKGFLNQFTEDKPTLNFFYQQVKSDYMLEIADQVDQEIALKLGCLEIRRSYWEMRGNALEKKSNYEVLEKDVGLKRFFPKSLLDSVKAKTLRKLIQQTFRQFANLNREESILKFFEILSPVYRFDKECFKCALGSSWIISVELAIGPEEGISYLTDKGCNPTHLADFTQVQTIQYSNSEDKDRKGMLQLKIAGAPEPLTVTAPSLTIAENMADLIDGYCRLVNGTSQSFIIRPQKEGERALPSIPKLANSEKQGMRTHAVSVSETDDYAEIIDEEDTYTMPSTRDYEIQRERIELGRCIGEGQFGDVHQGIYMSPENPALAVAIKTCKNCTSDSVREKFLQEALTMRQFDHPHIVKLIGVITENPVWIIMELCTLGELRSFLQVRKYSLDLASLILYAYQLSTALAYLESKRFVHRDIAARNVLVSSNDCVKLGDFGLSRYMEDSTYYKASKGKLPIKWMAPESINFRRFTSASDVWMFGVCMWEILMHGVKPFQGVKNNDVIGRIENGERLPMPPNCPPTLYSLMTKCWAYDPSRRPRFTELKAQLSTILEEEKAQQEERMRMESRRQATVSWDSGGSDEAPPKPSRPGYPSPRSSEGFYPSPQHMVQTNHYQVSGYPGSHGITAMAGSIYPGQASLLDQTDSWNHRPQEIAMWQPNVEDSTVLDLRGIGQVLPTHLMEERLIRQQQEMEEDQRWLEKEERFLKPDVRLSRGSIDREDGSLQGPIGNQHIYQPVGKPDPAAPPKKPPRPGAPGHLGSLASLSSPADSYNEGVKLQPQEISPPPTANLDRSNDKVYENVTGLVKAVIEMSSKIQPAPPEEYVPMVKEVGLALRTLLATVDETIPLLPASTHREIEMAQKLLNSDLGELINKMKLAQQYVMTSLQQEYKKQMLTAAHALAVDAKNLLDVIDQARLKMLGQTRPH
Chain of Streptavidin (Streptomyces avidinii) (P22629 whole entry, looked up): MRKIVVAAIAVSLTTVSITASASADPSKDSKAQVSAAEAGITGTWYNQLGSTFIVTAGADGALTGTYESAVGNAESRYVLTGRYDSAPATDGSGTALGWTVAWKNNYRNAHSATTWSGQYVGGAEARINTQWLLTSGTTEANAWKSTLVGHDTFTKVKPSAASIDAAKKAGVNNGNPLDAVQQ
Chain of Follistatin (Homo sapiens) (P19883 whole entry, looked up): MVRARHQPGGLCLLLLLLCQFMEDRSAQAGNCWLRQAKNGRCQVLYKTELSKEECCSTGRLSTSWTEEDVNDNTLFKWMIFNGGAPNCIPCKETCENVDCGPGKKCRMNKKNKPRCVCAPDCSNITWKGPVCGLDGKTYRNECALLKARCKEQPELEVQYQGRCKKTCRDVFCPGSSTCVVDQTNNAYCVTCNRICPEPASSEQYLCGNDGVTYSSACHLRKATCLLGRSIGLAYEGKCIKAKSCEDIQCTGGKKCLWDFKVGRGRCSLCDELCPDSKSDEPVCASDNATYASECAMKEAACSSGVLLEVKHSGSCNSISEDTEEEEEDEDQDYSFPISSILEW
Chain of Torsin-1A (Homo sapiens) (O14656 whole entry, looked up): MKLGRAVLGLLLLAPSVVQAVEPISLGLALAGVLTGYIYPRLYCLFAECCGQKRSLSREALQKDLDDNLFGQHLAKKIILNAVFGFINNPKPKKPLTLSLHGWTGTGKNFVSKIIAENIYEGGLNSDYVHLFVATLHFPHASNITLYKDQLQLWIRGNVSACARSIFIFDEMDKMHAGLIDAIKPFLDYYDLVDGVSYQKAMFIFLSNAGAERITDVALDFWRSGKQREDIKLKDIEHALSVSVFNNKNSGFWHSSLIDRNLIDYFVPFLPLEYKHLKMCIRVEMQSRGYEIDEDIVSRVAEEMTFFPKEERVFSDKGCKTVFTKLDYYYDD
Chain of Luciferin 4-monooxygenase (Photinus pyralis) (P08659 whole entry, looked up): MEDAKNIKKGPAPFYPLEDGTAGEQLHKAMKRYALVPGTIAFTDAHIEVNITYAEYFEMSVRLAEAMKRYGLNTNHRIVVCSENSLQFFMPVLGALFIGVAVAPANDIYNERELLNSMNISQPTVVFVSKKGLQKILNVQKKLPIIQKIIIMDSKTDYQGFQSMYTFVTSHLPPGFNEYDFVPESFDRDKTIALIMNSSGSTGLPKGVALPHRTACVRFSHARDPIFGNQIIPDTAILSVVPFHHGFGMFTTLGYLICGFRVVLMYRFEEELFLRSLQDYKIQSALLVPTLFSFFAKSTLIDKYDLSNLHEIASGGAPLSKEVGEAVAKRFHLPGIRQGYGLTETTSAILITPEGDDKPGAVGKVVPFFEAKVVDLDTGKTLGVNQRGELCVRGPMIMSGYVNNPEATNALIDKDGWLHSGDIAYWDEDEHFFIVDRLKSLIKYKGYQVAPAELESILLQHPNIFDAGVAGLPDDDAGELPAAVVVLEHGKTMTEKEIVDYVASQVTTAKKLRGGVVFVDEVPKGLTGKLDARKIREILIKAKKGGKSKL

Regarding `[N-]=[N+]=NCc1ccccc1[C@H]1OC(c2ccc(OCCCO)cc2)=N[C@@]1(Cc1ccccc1)C(=O)NCc1ccccc1`, the composite z-score in experiment [1] stood at 0.517; in experiment [2], 1.17; in [3] it was 0.365; in experiment [4], 0.954; in experiment [5], 1.13; in experiment [6], 0.0948. The composite z-score is -0.352 in [8]; 0.468 in [9]; 0.348 in experiment [11]; 1.15 in [16]; -0.466 in [17]; 0.247 in [18]. In addition, the composite z-score turned out to be 0.714 in experiment [19] and 0.144 in experiment [20]. The z-score in [7] was 1.2; in experiment [10], -0.658 (inactive); in experiment [12] it was -3.57 (inactive); in [13], -0.862 (inactive); in experiment [14], -0.0108 (inactive); in [15] it was -0.157 (inactive).

Consider `CC(C)c1ccc(NN2C(C(O)c3cc(C(F)(F)F)cc(C(F)(F)F)c3)C=CC3C(=O)N(c4ccccc4)C(=O)C32)cc1` (stereo not given), for which the composite z-score in experiment [1] was 0.444; in experiment [2], 1.22; in experiment [3], 0.579; in experiment [4] it was 0.975; in [5], -0.105; in experiment [6], -0.313. Moreover, the composite z-score in [8] was -0.842; in experiment [9], 1.13; in experiment [11], -0.0702; in experiment [16] it was 0.759; in experiment [17] it was 0.0001; in experiment [18], -0.283. For the same compound, the composite z-score in experiment [19] is 0.843; in [20], -0.254. In addition, the z-score in experiment [7] was -0.731; in experiment [10], 0.0708 (inactive); in experiment [12], -2.86 (inactive); in experiment [13], -1.4 (inactive); in experiment [14] it was -0.322 (inactive); in [15], 0.849 (inactive).

As to `CCN(CC)c1ccc(N2CC=CC34O[C@@H]5/C=C\CCC(C)OC(=O)C5[C@H]3C(=O)N(C(CO)C(C)C)[C@@H]4C2=O)cc1` (stereo not given in full), the composite z-score was -0.264 in experiment [1]; -0.651 in experiment [2]; 0.174 in experiment [3]; -0.4 in experiment [4]; -0.452 in experiment [5]; 0.0509 in [6]. Also, the composite z-score in experiment [8] was -0.674; in experiment [9], -0.558; in experiment [11], -0.443; in [16], -0.826; in [17], -0.108; in experiment [18] it was -0.918. Moreover, the composite z-score in [19] was -1.32; in experiment [20] it was 0.661. The z-score in [7] was 0.93; in experiment [10] it was -1.09 (inactive); in experiment [12] it was -0.122 (inactive); in experiment [13], 0.805 (inactive); in experiment [14] it was 0.337 (inactive); in experiment [15] it was 0.199 (inactive).

Regarding `COC(=O)[C@@]1(Cc2ccccc2)[C@H]2c3cc(C(=O)N4CCCC4)n(CC4CC4)c3C[C@H]2CN1C(=O)c1ccccc1`, the composite z-score in experiment [1] was 1.13; in [2], 1.2; in experiment [3], 0.885; in experiment [4], 0.643; in experiment [5], 0.76; in experiment [6], -0.031. The composite z-score in experiment [8] was 0.206; in [9] it was 0.847; in [11] it was 0.918; in [16] it was 0.907; in [17], 1.06; in experiment [18] it was 0.256. The results for the composite z-score in experiment [19] and in experiment [20] were 0.0577 and -0.151, respectively. Further, the z-score in [7] was -0.641; in [10], 1.42 (inactive); in experiment [12], -3.64 (inactive); in [13] it was 0.798 (inactive); in experiment [14], 0.587 (inactive); in experiment [15], 0.847 (inactive).

Turning to `O=C1O[C@H](c2ccccc2)[C@H](c2ccccc2)N2[C@H]1[C@@H](C(=O)Nc1nc3ccccc3s1)[C@]1(C(=O)Nc3ccc(C#CCCO)cc31)[C@H]2c1ccc(OCCO)cc1`, the composite z-score in experiment [1] was determined as 1.18; in [2], 1.18; in experiment [3] it was 0.232; in experiment [4], 0.9; in experiment [5], 1.43; in experiment [6], 1.15. In addition, the composite z-score is 1.16 in experiment [8]; 1.04 in experiment [9]; 0.767 in experiment [11]; 1.1 in experiment [16]; 0.532 in [17]; 1.15 in [18]. Further, the composite z-score was 0.637 in experiment [19] and 1.05 in [20]. Besides, the z-score in [7] is -2.36; in [10], -2.97 (inactive); in [12], -0.218 (inactive); in experiment [13] it was -0.0404 (inactive); in [14], -0.471 (inactive); in [15], 0.806 (inactive).

For `CCCCN1CC=CC23O[C@@H]4C=CCOC(=O)[C@@H]4[C@H]2C(=O)N(CCCCCO)[C@@H]3C1=O` (stereo not given in full), the composite z-score in [1] is 0.0981; in [2], -0.444; in experiment [3] it was -0.204; in experiment [4], -0.921; in experiment [5] it was -0.712; in [6] it was -0.342. For the same compound, the composite z-score in experiment [8] was -0.393; in experiment [9] it was -0.651; in experiment [11], -0.103; in experiment [16] it was -1.32; in experiment [17] it was -0.0531; in [18], -0.915. The composite z-score worked out at 1.23 in [19] and 1.07 in [20]. Also, the z-score is -0.478 in experiment [7]; 0.01 (inactive) in [10]; 0.445 (inactive) in [12]; -1.08 (inactive) in experiment [13]; -0.761 (inactive) in experiment [14]; -0.645 (inactive) in experiment [15].

The values above are taken from PubChem BioAssay.
